Only some compounds are listed: those with a hit (about 3.4% of all), similar ones and a draw of the others.
FXN GAA850 act: increases GAA850 frataxin promoter reporter activity; HEK293 lucGAA850 FXN promoter luciferase reporter, 24 h; percent of 10 µM SAHA response; hit rate 0.56% among 360,000; AID 540364; activation, % at 6 µM;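 active = activation above the average of all compounds screened plus 3 SD, cutoff fixed separately per campaign, cut at about 7.5% in these data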
Gli-Sufu antag: blocks Gli-Sufu signaling in a luciferase reporter. Sufu-KO-LIGHT fibroblasts, Gli luciferase reporter luminescence. inhibition, % at 5 µM. hit rate 0.74% among 340,000;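 active = inhibition above about 55%, limit read from the data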
NR2F2 inh: NR2F2 (human) inhibition, primary screen; inhibition, % at 8.6 µM; HEK293T NGFI-A luciferase reporter, luminescence; P24468; hit rate 0.7% among 370,000;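 active = inhibition above a per-plate cutoff, mean inhibition of test wells between control levels plus 3 SD, cut at about 38% in these data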;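 note: cells cotransfected with COUP-TFII expression vector driving the NGFI-A reporter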
GalR3 antagonist: antagonists of human GalR3. O60755. HEK293 GalR3-CNG cAMP membrane potential fluorescence; galR3 body fused to GalR1 C-terminus. inhibition, % at 3 µM. hit rate 0.44% among 360,000;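 active = inhibition above the screen-wide average plus 3 SD, cut at about 13% in these data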;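 note: forskolin and galanin both at EC90 stimulate the cells; cAMP rise reported by CNG channel membrane potential dye signal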
Target sequence (O60755 1-299 limits assumed): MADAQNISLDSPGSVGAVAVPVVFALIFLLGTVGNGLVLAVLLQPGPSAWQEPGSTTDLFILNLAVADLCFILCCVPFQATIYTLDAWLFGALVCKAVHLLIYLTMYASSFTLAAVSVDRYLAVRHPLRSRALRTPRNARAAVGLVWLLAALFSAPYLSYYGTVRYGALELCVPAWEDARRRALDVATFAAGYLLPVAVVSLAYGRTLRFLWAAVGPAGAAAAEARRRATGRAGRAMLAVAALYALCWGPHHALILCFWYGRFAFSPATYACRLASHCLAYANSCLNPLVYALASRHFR
SMARCA2 activ: activators of SMARCA2 function; MG213 cells, MMTV-luciferase reporter, dexamethasone, overnight; hit rate 1% among 370,000; activation, % at 9.1 µM; in the data active = activation above about 7.8%
H9c2 protect: myocardial damage modulation in H9c2 cells | H9c2 cardiomyocytes, H2O2 injury protection, ATPLite, 2 h | hit rate 0.63% among 360,000 | AID 588492 | protection from H2O2 cell death, % at 20 µM;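 active = compounds giving at least 50% protection of heart cells from peroxide-induced death in the single-dose screen, raw or plate-pattern-corrected value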
A number is an active result.

Screening CN(C(=O)Cc1c(C(=O)O)n(C)c2ccccc12)c1cccc(C(F)(F)F)c1 returned FXN GAA850 act inactive, Gli-Sufu antag inactive, NR2F2 inh inactive, GalR3 antagonist inactive, SMARCA2 activ inactive and H9c2 protect inactive.
O=C(/C=C/c1ccc(Cl)c([N+](=O)[O-])c1)Nc1cccc(NC(=O)c2ccco2)c1 was read as FXN GAA850 act inactive, Gli-Sufu antag inactive, NR2F2 inh inactive, GalR3 antagonist inactive, SMARCA2 activ inactive and H9c2 protect 88.
Screening CCCCCCCCNc1ncnc2ccccc12 returned FXN GAA850 act inactive, Gli-Sufu antag 82 and H9c2 protect inactive.
Screening O=C(C[n+]1ccccc1)c1ccc(-c2ccccc2)cc1 returned FXN GAA850 act inactive, Gli-Sufu antag inactive, NR2F2 inh inactive, GalR3 antagonist inactive, SMARCA2 activ inactive and H9c2 protect inactive.
For CCCCCCCCSC1=CC(=O)C(OC)=C(OC)C1=O the results were FXN GAA850 act inactive, NR2F2 inh inactive, GalR3 antagonist inactive, SMARCA2 activ inactive and H9c2 protect inactive.
`CSc1nc(Cl)cc(Nc2ccccc2N)n1` gave FXN GAA850 act inactive, Gli-Sufu antag inactive, NR2F2 inh inactive, GalR3 antagonist inactive, SMARCA2 activ inactive and H9c2 protect inactive.
Screening COc1ccc(N(C(=O)c2cccnc2)S(=O)(=O)c2cccs2)cc1 returned FXN GAA850 act inactive, Gli-Sufu antag inactive, NR2F2 inh inactive, GalR3 antagonist inactive, SMARCA2 activ inactive and H9c2 protect 54.
COC(=O)[C@H](CC(C)C)N1Cc2nnn(CC3CCCCC3)c2-c2ccccc2S1(=O)=O was read as NR2F2 inh inactive and SMARCA2 activ inactive.
CC(C)(N[C@@H](Cc1c[nH]c2ccccc12)C(=O)NCCCc1ccccc1)C(=O)NCc1ccccc1 was read as NR2F2 inh inactive.
CNS(=O)(=O)c1cc2c3c(cccc3c1)C(=O)NC2=O was read as FXN GAA850 act inactive, Gli-Sufu antag inactive, NR2F2 inh inactive, GalR3 antagonist inactive, SMARCA2 activ inactive and H9c2 protect 58.
CCOC(=O)N1CCN(S(=O)(=O)c2ccc(C(=O)NNc3nc4cc(C)cc(C)c4s3)cc2)CC1 was read as FXN GAA850 act inactive, Gli-Sufu antag inactive and H9c2 protect 56.
`Brc1ccc(/C=N/Nc2ccc3ccccc3n2)cc1` gave FXN GAA850 act 7.8, Gli-Sufu antag inactive, NR2F2 inh inactive, GalR3 antagonist inactive, SMARCA2 activ inactive and H9c2 protect inactive.
Screening Cc1ccccc1N1C(=O)C(Cl)=C(N2CCCCCC2)C1=O returned FXN GAA850 act inactive, Gli-Sufu antag inactive, NR2F2 inh inactive, GalR3 antagonist inactive, SMARCA2 activ inactive and H9c2 protect inactive.
COc1ccccc1NS(=O)(=O)c1cc(NC(=O)Cc2n[nH]c(=O)c3ccccc23)ccc1Cl was read as FXN GAA850 act inactive, Gli-Sufu antag inactive, NR2F2 inh inactive, GalR3 antagonist inactive, SMARCA2 activ inactive and H9c2 protect 70.
O=C(NCc1ccco1)C(c1ccccc1)N(C(=O)Cc1cccs1)c1ccccc1F (stereo not drawn) was read as FXN GAA850 act inactive, Gli-Sufu antag inactive, NR2F2 inh inactive, GalR3 antagonist inactive, SMARCA2 activ inactive and H9c2 protect 75.
Screening O=C(CNC(=O)c1ccccc1Br)N/N=C/c1cc(Br)ccc1O returned FXN GAA850 act inactive, Gli-Sufu antag inactive, NR2F2 inh inactive, GalR3 antagonist inactive, SMARCA2 activ inactive and H9c2 protect 74.3.
For O=C(CSc1nnc(SCc2ccc(Cl)cc2)s1)c1ccc2c(c1)OCO2 the results were FXN GAA850 act inactive, Gli-Sufu antag inactive, NR2F2 inh inactive, GalR3 antagonist inactive, SMARCA2 activ inactive and H9c2 protect inactive.
Screening c1coc(-c2nn3c(-c4ccco4)nnc3s2)c1 returned FXN GAA850 act inactive, Gli-Sufu antag inactive, NR2F2 inh inactive, GalR3 antagonist inactive, SMARCA2 activ inactive and H9c2 protect inactive.
`CCOC(=O)c1csc(NC(=O)C2CCCN(S(=O)(=O)c3ccc(Br)s3)C2)n1` (stereo not drawn) gave NR2F2 inh inactive and SMARCA2 activ inactive.
O=S(=O)(c1ccccc1)N1CCN(c2cc(-c3ccccc3)nc3ncnn23)CC1 was read as FXN GAA850 act inactive, Gli-Sufu antag 57, NR2F2 inh inactive, GalR3 antagonist inactive, SMARCA2 activ inactive and H9c2 protect inactive.
`Cc1ccc2nc(-c3ccc(NC(=O)COC(=O)c4ccc(Br)o4)cc3)sc2c1` gave FXN GAA850 act inactive, Gli-Sufu antag inactive, NR2F2 inh inactive, GalR3 antagonist inactive, SMARCA2 activ 9.3 and H9c2 protect inactive.
COCCn1c(SCC(=O)NC2CCCC(C)C2C)nc2ccccc2c1=O (stereo not drawn) was read as FXN GAA850 act inactive, Gli-Sufu antag inactive, NR2F2 inh inactive, GalR3 antagonist inactive, SMARCA2 activ inactive and H9c2 protect inactive.
COc1ccc(-c2cc(C(=O)NC(C)c3ccccn3)c3ccccc3n2)cc1OC (stereo not drawn) was read as FXN GAA850 act inactive, Gli-Sufu antag inactive, NR2F2 inh inactive, GalR3 antagonist inactive, SMARCA2 activ inactive and H9c2 protect 55.
Screening CCOCCCn1c(=NC(=O)c2ccco2)c(C(=O)OCC)cc2c(=O)n3cccc(C)c3nc21 returned FXN GAA850 act inactive, Gli-Sufu antag inactive, NR2F2 inh inactive, GalR3 antagonist inactive, SMARCA2 activ 7.8 and H9c2 protect inactive.
For CC(C)C[C@@H]1NC(=O)[C@H](Cc2ccccc2)N(C)C(=O)[C@H](C)NC(=O)c2ccccc2NC(=O)[C@H](Cc2ccc(O)cc2)N(C)C1=O the results were FXN GAA850 act inactive, Gli-Sufu antag inactive, NR2F2 inh inactive, GalR3 antagonist inactive, SMARCA2 activ inactive and H9c2 protect inactive.
`Cc1ccc(N/C(N)=N/c2nc(C)cc(N3CCCCC3)n2)c(C)c1` gave FXN GAA850 act inactive, Gli-Sufu antag 85, NR2F2 inh 47, GalR3 antagonist inactive, SMARCA2 activ inactive and H9c2 protect inactive.
Screening OC(c1ccc(F)cc1)c1ncc(-c2ccccc2F)[nH]1 (stereo not drawn) returned FXN GAA850 act inactive, NR2F2 inh inactive, GalR3 antagonist inactive, SMARCA2 activ inactive and H9c2 protect inactive.
O=C(CSc1ncccn1)Nc1ccc2c(c1)OCO2 was read as FXN GAA850 act inactive, Gli-Sufu antag inactive, NR2F2 inh inactive, GalR3 antagonist inactive, SMARCA2 activ inactive and H9c2 protect inactive.
Screening O=C(O)c1nn(CC(=O)N2CCN(c3ccccc3)CC2)c(=O)c2ccccc12 returned FXN GAA850 act inactive, Gli-Sufu antag inactive, NR2F2 inh inactive, GalR3 antagonist inactive, SMARCA2 activ inactive and H9c2 protect 66.
Screening CCCCCn1nc(C(=O)OCC(=O)c2c(N)n(C)c(=O)n(C)c2=O)c2ccccc2c1=O returned FXN GAA850 act inactive, Gli-Sufu antag inactive, NR2F2 inh inactive, GalR3 antagonist inactive, SMARCA2 activ inactive and H9c2 protect 66.
`COc1ccc(-n2cnnc2SCC(=O)NC2CC2)cc1` gave FXN GAA850 act inactive, NR2F2 inh inactive, GalR3 antagonist inactive, SMARCA2 activ inactive and H9c2 protect inactive.
For Cc1ccc2nc(-c3ccc(NC(=O)COC(=O)c4ccco4)cc3)sc2c1 the results were FXN GAA850 act inactive, Gli-Sufu antag inactive, NR2F2 inh inactive, GalR3 antagonist inactive, SMARCA2 activ 7.9 and H9c2 protect inactive.
O=C(COC(=O)c1nc(Cl)ccc1Cl)c1ccc[nH]1 was read as FXN GAA850 act inactive, Gli-Sufu antag inactive, NR2F2 inh inactive, GalR3 antagonist inactive, SMARCA2 activ inactive and H9c2 protect inactive.

High-throughput results as filed in PubChem BioAssay.
